Test results as given in PubChem BioAssay (NCATS).
Values joined by “and” are separate entries in the source; they are usually repeats but may differ in a detail not shown here. Equal entries are not always repeated. Inconclusive results are not listed. Active and inactive are the calls of the source. Unless noted, calls come from the whole dose curve; as a rule, active = well fitted curve in the direction sought with a large enough effect; inconclusive = small, poorly fitted or top-dose-only effect, or another doubt; inactive = no such curve, though single readings can be large; an effect the other way counts as inactive or inconclusive.

Assays:
[1] = biological target: Mitogen-activated protein kinase 10 (Mus musculus) (UniProt Q61831); assay: JNK3 AlphaScreen Assay (AID 530; active = well fitted curve in either direction with a large enough effect, not every such curve was filed as active;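 note: kinase came from lysate of stimulated human HepG2 cells; signal reports phosphorylation of biotinylated GST-cJun 1-79 at Ser73 with 10 µM ATP; % is set by controls: 0 for no effect and ±100 for the full control effect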)
How it was run: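 JNK3 came from HepG2 lysates pre-activated with IL-1beta and TNF-alpha and phosphorylated biotinylated GST-cJun (1-79) at 10 uM ATP, pH 7.6, room temperature. Compounds were titrated. AlphaScreen signal used anti-phospho-cJun (Ser73) antibody.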

[2] = Cell Viability - N2a (AID 540); details: N2a mouse neuroblastoma cell viability; activity change, negative = cytotoxicity: at 92.2 µM (top of the series); note: nearly all actives have a fitted effect of over 45% in size; note: potency is the fitted concentration of half-maximal effect;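 for activity change, negative = cytotoxicity: plate controls were DMSO alone for no effect and tamoxifen control for full effect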
How it was run: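 Mouse neuroblastoma N2a cells (1500/well) were preincubated 5 hr at 37 °C, then exposed to compounds for 40 hr at 37 °C in complete medium. Viability was read as intracellular ATP by CellTiter-Glo luminescence; AC50 from Hill fits.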

[3] = Cell Viability - HUV-EC-C (AID 542); note: % is set by controls: 0 for no effect and ±100 for the full control effect; nearly all actives have a fitted effect of over 35% in size
How it was run: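 HUV-EC-C normal human vascular endothelial cells, 1000 cells/well, pre-incubated 5 hr at 37 °C, then exposed to compounds for 40 hr at 37 °C in complete medium. Viability measured as intracellular ATP by CellTiter-Glo luminescence; AC50 from Hill fits.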

[4] = Cell Viability - H-4-II-E (AID 543); note: nearly all actives have a fitted effect of over 35% in size; note: potency is the fitted concentration of half-maximal effect
How it was run: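 Rat hepatoma H-4-II-E cells (1500/well) were plated, incubated 5 hr at 37 °C, then exposed to compounds for 40 hr at 37 °C. Cellular ATP was read by CellTiter-Glo luminescence; AC50 came from Hill-equation fits of concentration-response data.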

[5] = Cell Viability - SH-SY5Y (AID 544);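 note: 0% = DMSO alone and -100% = 100 µM tamoxifen; nearly all actives have a fitted effect of over 55% in size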
How it was run: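 Human neuroblastoma SH-SY5Y cells (1500/well) in complete medium were exposed to compounds for 40 hr at 37 °C; intracellular ATP was then quantified by CellTiter-Glo luminescence after 20 min at room temperature. AC50 came from Hill-equation concentration-response fits.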

[6] = Cell Viability - Renal Proximal Tubule (AID 545);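 note: 0% = DMSO only and -100% = 100 µM tamoxifen; nearly all actives have a fitted effect of over 40% in size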
How it was run: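 Primary rat renal proximal tubule cells (1000/well) were treated with compounds for 40 hr at 37 °C in complete medium. Intracellular ATP was measured by CellTiter-Glo luminescence, and AC50 values came from Hill-equation fits of concentration-response data.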

[7] = Cell Viability - Mesenchymal (AID 546);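 note: cells exposed to compound for 40 hours before reading; 0% = DMSO only and -100% = 100 µM tamoxifen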
How it was run: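 Normal human renal glomerulus-derived kidney mesenchymal cells, 1000 per well in complete medium, were treated with compounds for 40 hr at 37 °C. Viability was read as intracellular ATP by CellTiter-Glo luminescence; AC50 values came from Hill-equation fits of qHTS concentration-response data.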

[8] = Cellular Toxicity (caspase-3) HepG2 (AID 654);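 note: cells exposed to compound for 16 hours before reading; 0% = DMSO alone and 100% = caspase signal from 100 µM tamoxifen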
How it was run: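 HepG2 cells (1500/well) in complete medium were treated with compounds for 16 hr at 37 °C. Caspase-3/7 activity was then read as luminescence from peptide-aminoluciferin cleavage. AC50 came from Hill fits, normalized to DMSO and 100 uM tamoxifen.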

[9] = Cellular Toxicity (caspase-3) Jurkat (AID 655);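 note: cells exposed to compound for 16 h at 37 °C before reading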
How it was run: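 Jurkat cells (5000/well) in complete medium were treated with compounds for 16 hr at 37 °C, then Caspase-Glo 3/7 luminescence was read after 20 min at room temperature. Data normalized to DMSO (basal) and 100 uM tamoxifen (100%); AC50 from Hill fit.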

[10] = Cellular Toxicity (caspase-3) SHSY5Y (AID 657)
How it was run: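 SH-SY5Y human neuroblastoma cells (1500/well) were treated with compounds for 16 h at 37 °C, then Caspase-Glo 3/7 luminescence was read after 1 h at room temperature. Data normalized to DMSO and 10 uM staurosporine; AC50 from Hill fits.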

[11] = Cellular Toxicity (caspase-3) BJ (AID 658);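 note: 0% = DMSO basal and 100% = 10 µM staurosporine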
How it was run: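 Luminescent aminoluciferin-substrate cleavage reports caspase 3/7 activity in normal human BJ fibroblasts after 16 hr compound exposure at 37 °C. Normalized to DMSO (basal) and 10 uM staurosporine (100%); AC50 from Hill fit of concentration-response.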

[12] = Cellular Toxicity (caspase-3) SK-N-SH (AID 661);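 note: 0% = DMSO basal and 100% = 10 µM staurosporine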
How it was run: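 SK-N-SH human neuroblastoma cells (1500/well) were treated with compounds for 16 hr at 37 °C in complete medium; caspase 3/7 activity was read by Caspase-Glo luminescence. AC50 came from Hill fits of data normalized to DMSO and 10 uM staurosporine.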

[13] = Cellular Toxicity (caspase-3) H-4-II-E (AID 663);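 note: cells exposed to compound for 16 hr before readout; 0% = DMSO basal and 100% = 100 µM tamoxifen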
How it was run: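 Luminescence from caspase-cleaved aminoluciferin substrate, read 20 min after reagent addition, reports caspase 3/7 activation in rat H-4-II-E cells after 16 hr compound exposure. Normalized to DMSO (basal) and 100 uM tamoxifen (100%); AC50 from Hill fits.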

[14] = Cellular Toxicity (caspase-3) Hek293 (AID 664);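 note: cells exposed to compound for 16 h at 37 °C before readout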
How it was run: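 HEK293 cells were exposed to compounds in complete medium for 16 hr at 37 °C, then caspase-3/7 activity was read by Caspase-Glo 3/7 luminescence after 20 min at room temperature. Data normalized to DMSO and 100 uM tamoxifen; AC50 from Hill fits.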

[15] = Cellular Toxicity (caspase-3) N2a (AID 665);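 note: compound exposure lasted 16 h at 37 °C before readout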
How it was run: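 Mouse N2a neuroblastoma cells (1500/well) were treated with compounds for 16 h at 37 °C, then caspase-3/7 activity was read by Caspase-Glo luminescence after 1 h at room temperature. Data were normalized to DMSO and 10 uM staurosporine; AC50 from Hill fits.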

[16] = Cellular Toxicity (caspase-3) NIH 3T3 (AID 666);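 note: 0% = DMSO basal and 100% = 100 µM tamoxifen stimulation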
How it was run: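 Mouse NIH 3T3 fibroblasts (1000 cells/well) were treated with compound for 16 hr at 37°C in complete medium; caspase-3/7 activity was read by Caspase-Glo luminescence. Normalized to DMSO and 100 uM tamoxifen; AC50 from Hill fits.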

[17] = biological target: Glucocorticoid receptor (Homo sapiens) (UniProt P04150); assay: GR-GFP Redistribution (AID 450;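 active = compounds whose dose series gives a full or clear partial fitted curve of increased nuclear translocation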; note: potency is the fitted concentration of half-maximal effect); details: U2OS GR-GFP nuclear translocation, laser cytometry, 2 h
Sequence of Glucocorticoid receptor (Homo sapiens) (P04150 whole entry, looked up, the tested form may be a part): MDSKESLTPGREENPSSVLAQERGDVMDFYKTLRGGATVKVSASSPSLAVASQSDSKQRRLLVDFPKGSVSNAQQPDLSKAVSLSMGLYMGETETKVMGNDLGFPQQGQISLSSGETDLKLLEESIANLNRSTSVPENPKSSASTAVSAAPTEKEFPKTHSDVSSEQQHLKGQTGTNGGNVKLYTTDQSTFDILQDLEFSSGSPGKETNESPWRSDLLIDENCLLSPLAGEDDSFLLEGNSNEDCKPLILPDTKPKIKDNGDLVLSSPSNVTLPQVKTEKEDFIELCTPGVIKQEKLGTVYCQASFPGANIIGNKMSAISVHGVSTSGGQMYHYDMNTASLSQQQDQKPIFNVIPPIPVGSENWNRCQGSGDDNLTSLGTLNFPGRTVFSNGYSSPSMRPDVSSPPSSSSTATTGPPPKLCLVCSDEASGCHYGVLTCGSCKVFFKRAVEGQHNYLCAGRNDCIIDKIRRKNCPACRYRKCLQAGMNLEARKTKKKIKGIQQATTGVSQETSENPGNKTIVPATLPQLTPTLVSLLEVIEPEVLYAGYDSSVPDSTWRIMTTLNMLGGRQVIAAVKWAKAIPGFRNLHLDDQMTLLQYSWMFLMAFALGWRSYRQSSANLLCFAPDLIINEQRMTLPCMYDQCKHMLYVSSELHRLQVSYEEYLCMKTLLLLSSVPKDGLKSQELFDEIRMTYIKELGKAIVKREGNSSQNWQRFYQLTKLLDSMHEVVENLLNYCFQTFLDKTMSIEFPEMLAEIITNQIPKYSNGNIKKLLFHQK

[18] = biological target: Glucocorticoid receptor (Homo sapiens) (UniProt P04150); assay: GR-EFC Redistribution (AID 451; calls by dose curve; note: potency is the fitted concentration of half-maximal effect); details: CHO-K1 GR-EFC translocation, beta-gal luminescence, 2 h
How it was run: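 CHO-K1 cells stably expressing nuclear-localized β-gal enzyme acceptor and GR fused C-terminally to the enzyme donor fragment; ligand-driven nuclear translocation restores β-gal by complementation. Compounds titrated up to 46 uM final, 2 h at 37 °C; luminescence read.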

[19] = biological target: 3',5'-cyclic-AMP phosphodiesterase 4B (Homo sapiens) (UniProt Q07343); assay: qHTS Assay for Inhibitors of PDE-IV (AID 607; active = well fitted activation curve with a large enough effect in the main read-out, with a control signal flat, not every such curve was filed as active; note: % of control where 0% means no effect)
Sequence of 3',5'-cyclic-AMP phosphodiesterase 4B (Homo sapiens) (Q07343 whole entry, looked up): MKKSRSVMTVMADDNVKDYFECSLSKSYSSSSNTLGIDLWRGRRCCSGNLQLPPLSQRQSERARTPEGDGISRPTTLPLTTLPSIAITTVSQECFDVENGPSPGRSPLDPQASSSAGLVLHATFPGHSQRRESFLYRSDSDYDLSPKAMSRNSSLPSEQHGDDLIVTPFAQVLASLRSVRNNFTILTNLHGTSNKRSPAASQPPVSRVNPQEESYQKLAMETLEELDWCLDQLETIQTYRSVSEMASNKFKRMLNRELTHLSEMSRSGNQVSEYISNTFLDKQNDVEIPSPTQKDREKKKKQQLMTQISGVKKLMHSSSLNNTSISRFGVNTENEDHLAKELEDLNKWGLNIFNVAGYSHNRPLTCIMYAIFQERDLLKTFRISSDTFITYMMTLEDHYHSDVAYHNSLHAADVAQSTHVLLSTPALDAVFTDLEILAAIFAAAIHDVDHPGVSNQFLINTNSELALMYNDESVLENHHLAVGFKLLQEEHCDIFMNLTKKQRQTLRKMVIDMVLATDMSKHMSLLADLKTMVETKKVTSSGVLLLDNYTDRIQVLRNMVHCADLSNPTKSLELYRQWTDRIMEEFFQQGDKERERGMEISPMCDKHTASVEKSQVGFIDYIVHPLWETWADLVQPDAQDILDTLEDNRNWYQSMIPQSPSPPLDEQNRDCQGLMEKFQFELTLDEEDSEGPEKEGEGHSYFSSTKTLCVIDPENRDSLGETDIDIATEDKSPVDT
How it was run: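 Live HEK293 cells with a modified cyclic nucleotide-gated (CNG) channel report intracellular cAMP via membrane-potential dye fluorescence (ex 535/em 590 nm). Endogenous PDE-IV was targeted. Compounds were tested at up to 22.9 uM final; RO 20-1724 100 uM served as control.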

[20] = biological target: Guanine nucleotide-binding protein G(i) subunit alpha-1 (Homo sapiens) (UniProt P63096); assay: qHTS Assay for Inhibitors of RGS12 GoLoco Motif Activity (Green Fluorophore) (AID 879);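 note: 0% = labeled peptide with Gαi1 and full inhibition = labeled peptide alone without protein; negative values mean loss of peptide binding seen as reduced polarization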
Sequence of Guanine nucleotide-binding protein G(i) subunit alpha-1 (Homo sapiens) (P63096 whole entry, looked up): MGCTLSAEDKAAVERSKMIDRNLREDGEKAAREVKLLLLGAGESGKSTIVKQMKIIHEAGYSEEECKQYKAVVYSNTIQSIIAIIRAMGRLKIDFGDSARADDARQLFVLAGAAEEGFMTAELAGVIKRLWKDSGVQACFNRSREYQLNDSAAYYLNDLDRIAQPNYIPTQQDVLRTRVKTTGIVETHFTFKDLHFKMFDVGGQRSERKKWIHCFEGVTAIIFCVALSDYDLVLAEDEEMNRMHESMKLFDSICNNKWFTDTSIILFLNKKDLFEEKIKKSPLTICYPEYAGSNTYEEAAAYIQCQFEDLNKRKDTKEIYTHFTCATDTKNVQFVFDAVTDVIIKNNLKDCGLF
How it was run: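 Fluorescence polarization assay: 50 nM Gαi1 with 10 nM FITC-labeled RGS12 GoLoco peptide in 10 mM Tris pH 7.5, 150 mM NaCl, 0.1 mM GDP, 0.05% NP40, 10 min at room temperature with compound.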

NCCNCCNCCN
inactive: Potency [1] | activity change, negative = cytotoxicity [2] -20% | Potency [3] | Potency [4] | Potency [5] | Potency [6] | outcome [7] | Potency [8] | Potency [9] | outcome [10] | outcome [11] | outcome [12] | outcome [13] | outcome [14] | outcome [15] | outcome [16]

Oc1cccc(O)c1
inactive: Potency [1] | activity change, negative = cytotoxicity [2] -7.46% | Potency [3] | Potency [4] | Potency [6] | outcome [7] | Potency [8] | Potency [9] | outcome [10] | outcome [11] | outcome [12] | outcome [13] | outcome [14] | outcome [15] | outcome [16]

[Cl][In]([Cl])[Cl]
inactive: activity change, negative = cytotoxicity [2] -0.39% | Potency [3] | Potency [4] | Potency [5] | Potency [6] | outcome [7] | Potency [8] | Potency [9] | outcome [10] | outcome [11] | outcome [12] | outcome [13] | outcome [14] | outcome [15] | outcome [16]

N=c1c[n+](N2CCOCC2)[n-]o1
inactive: Potency [17] > 46 µM and > 20.6 µM | Potency [18] > 46 µM | Potency [1] | outcome [19] | outcome [20]

CC1=C(CC(=O)O)c2cc(F)ccc2/C1=C\c1ccc(S(C)(=O)=O)cc1
inactive: Potency [1] | outcome [19] | outcome [20]

Nc1ccc(S(=O)(=O)Nc2ccc(Cl)nn2)cc1
inactive: Potency [1] | outcome [19]

O=C(O)CN1C(=O)c2cccc3cccc(c23)C1=O
inactive: Potency [1]

Cn1cc[nH]c1=S
inactive: Potency [1] | outcome [19]

NC(=O)N/N=C/c1ccc([N+](=O)[O-])o1
inactive: Potency [1] | Potency [3] | Potency [5] | Potency [6] | outcome [7] | Potency [8] | Potency [9] | outcome [10] | outcome [11] | outcome [12] | outcome [13] | outcome [14] | outcome [15] | outcome [16]
active: Potency [2] 31.6 µM | Potency [4] 31.6 µM

CC(=O)OCC(=O)[C@@]1(O)CC[C@H]2[C@@H]3CCC4=CC(=O)CC[C@]4(C)[C@H]3C(=O)C[C@@]21C
inactive: outcome [20]

c1ccc(CN(CC2=NCCN2)c2ccccc2)cc1
inactive: Potency [1] | outcome [19]

CCn1cc(C(=O)O)c(=O)c2cnc(N3CCNCC3)nc21
inactive: Potency [1] | outcome [19]

O=C1c2c(O)cccc2Cc2cccc(O)c21
inactive: Potency [1] | Potency [3] | Potency [4] | Potency [5] | Potency [6] | Potency [8] | Potency [9] | outcome [10] | outcome [11] | outcome [12] | outcome [13] | outcome [14] | outcome [15] | outcome [16]

CCN(CC)CCNC(=O)c1cc(Cl)c(N)cc1OC
inactive: Potency [1] | outcome [19] | outcome [20]

CCCCCCCCCCCCCCCC(=O)NCCO
inactive: Potency [1] | outcome [19] | outcome [20]

CC12CCC(CC1)C(C)(C)O2
inactive: Potency [1] | activity change, negative = cytotoxicity [2] -7.51% | Potency [3] | Potency [4] | Potency [5] | Potency [6] | outcome [7] | Potency [8] | Potency [9] | outcome [10] | outcome [11] | outcome [12] | outcome [13] | outcome [14] | outcome [15] | outcome [16]
